The values that follow come from PubChem BioAssay (EPA / NIEHS).

A short description of experiment [1]: ATG_CRE_CIS: Attagene CIS-FACTORIAL HepG2 Assay for human cAMP Responsive Element (CRE) binding protein 3 (AID 2282926). The conditions noted are these: HepG2 CRE cis-reporter, Attagene multiplexed mRNA; actives raise or lower the signal. The gist of the method:
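Multiplexed transcription-unit reporters transfected into HepG2; 24 h dosing; RT-PCR/capillary electrophoresis fluorescence read-out; bidirectional fit vs DMSO.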

Experiment [2] concerns the target CCAAT/enhancer-binding protein beta (Homo sapiens) (UniProt P17676). The experiment in a line: ATG_C_EBP_CIS: Attagene CIS-FACTORIAL HepG2 Assay for human CCAAT/Enhancer Binding Protein (C/EBP) beta (AID 2282927). The conditions noted are these: HepG2 Attagene cis-factorial transcription factor reporter; actives raise or lower the signal. The procedure, abridged:
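Transiently transfected HepG2 (MRTU library, endogenous TF-driven promoters); 24 h dosing; total RNA → oligo(dT) RT → PCR → 6-FAM primer extension → HpaI digest → CE; fit bidirectionally vs DMSO.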

Experiment [3] in a line: ATG_CMV_CIS: Attagene CIS-FACTORIAL HepG2 Assay for human CMV (Internal Marker) (AID 2282928).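 Further: endpoint acts as a background internal control marker rather than a target.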 The note with it: HepG2 CMV promoter reporter, transcription factor profiling; actives raise or lower the signal. The procedure, abridged: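 Cell system: HepG2, transiently transfected multiple reporter units under cis promoters. Exposure: 24 h. Detection: RT-PCR, FAM labeling, HpaI digestion, capillary electrophoresis. Analysis: bidirectional, DMSO baseline.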

A short description of experiment [4]: ATG_DR4_LXR_CIS: Attagene CIS-FACTORIAL HepG2 Assay for human Liver X Receptor (LXR), DR4 submotif (AID 2282929). The conditions noted are these: HepG2 Attagene DR4 cis-reporter, mRNA transcription; actives raise or lower the signal. The gist of the method: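 Endogenous factor activity at a DR4 cis-element is read as reporter mRNA in transiently transfected HepG2 cells. Exposure lasts 24 h; transcripts are amplified, fluorescently labelled and sized by capillary electrophoresis, with DMSO as baseline.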

The target of experiment [5] is Aryl hydrocarbon receptor (Homo sapiens) (UniProt P35869). The experiment in a line: ATG_Ahr_CIS: Attagene CIS-FACTORIAL HepG2 Assay for human Aryl Hydrocarbon Receptor (Ahr) (AID 2282930). The note with it: HepG2 AhR cis-factorial reporter transcription; actives raise or lower the signal. The procedure, abridged:
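Read-out: reporter mRNA quantified by RT-PCR with fluorescent primer extension and capillary electrophoresis. Human HepG2 liver cells carried transfected cis-promoter reporter units and were exposed to chemical for 24 h; gain or loss fitted relative to DMSO.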

Experiment [6] in a line: ATG_AP_1_CIS: Attagene CIS-FACTORIAL HepG2 Assay for human Activator Protein 1 (AP-1) (AID 2282931). The note with it: HepG2 Attagene cis-factorial AP-1 reporter mRNA; actives raise or lower the signal. The procedure, abridged: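 Fluorescence of labelled PCR fragments separated by capillary electrophoresis gives reporter mRNA levels. HepG2 with transfected cis-regulated reporter units, 24 h exposure; DMSO serves as baseline for bidirectional curve fits.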

The nature of experiment [7]: ATG_AP_2_CIS: Attagene CIS-FACTORIAL HepG2 Assay for human Activator Protein 2 (AP-2) (AID 2282932). The conditions noted are these: HepG2 AP-2 cis-reporter, Attagene transcription factor profiling; actives raise or lower the signal. The procedure, abridged: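 Multiplexed mRNA reporter assay in HepG2: cis-regulated units report endogenous factor activity after 24 h treatment. Fluorescence from capillary electrophoresis of RT-PCR products gives the signal, with DMSO as baseline.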

Experiment [8] concerns the target Retinoic acid receptor alpha (Homo sapiens) (UniProt P10276). The experiment in a line: ATG_DR5_RAR_CIS: Attagene CIS-FACTORIAL HepG2 Assay for human Retinoic Acid Receptor Alpha (RARE), DR5 submotif (AID 2282934). The note with it: HepG2 Attagene cis-factorial RARE DR5 reporter, mRNA; actives raise or lower the signal. The procedure, abridged: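 Read-out: DR5-driven reporter transcript measured by RT-PCR, 6-FAM primer extension, HpaI digest and capillary electrophoresis. Human HepG2 liver cells carry transiently transfected cis-element reporter constructs; dosing lasts 24 h. Gain or loss of signal fitted against DMSO baseline.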

Experiment [9] has as its target Transcription factor E2F1 (Homo sapiens) (UniProt Q01094). The experiment in a line: ATG_E2F_CIS: Attagene CIS-FACTORIAL HepG2 Assay for human E2F Transcription Factor 1 (AID 2282935). The conditions noted are these: HepG2 Attagene cis-reporter, E2F reporter RNA transcripts; actives raise or lower the signal. The procedure, abridged: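 Measures reporter transcript levels via RT-PCR with capillary electrophoresis detection in HepG2 cells harboring cis-regulated reporter units; 24 h post-dose; bidirectional curve fitting with DMSO as baseline.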

Experiment [10] can be described thus: ATG_E_Box_CIS: Attagene CIS-FACTORIAL HepG2 Assay for human Enhancer Box (E-box) (AID 2282936). The conditions noted are these: HepG2 E-box cis-reporter transcription, actives raise or lower the signal. The procedure, abridged:
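First, HepG2 cells receive multiple cis-regulated reporter constructs by transient transfection. Next, chemicals are applied for 24 h. Finally, reporter mRNA is quantified via RT-PCR and capillary electrophoresis, with DMSO as baseline.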

Experiment [11] can be described thus: ATG_M_61_CIS: Attagene CIS-FACTORIAL HepG2 Assay for M61 Transcription Factor (Internal Marker) (AID 2282937). The conditions noted are these: HepG2 Attagene CIS-FACTORIAL M61 internal marker reporter; actives raise or lower the signal. The procedure, abridged:
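This endpoint serves as an internal background control within a multiplexed HepG2 cis-reporter panel. Cells are exposed for 24 h; reporter mRNA is amplified, fluorescently labelled and sized by capillary electrophoresis, with DMSO as negative control.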

Experiment [12] in a line: ATG_EGR_CIS: Attagene CIS-FACTORIAL HepG2 Assay for human Early Growth Response 1 (EGR1) (AID 2282938). The note with it: HepG2 Attagene CIS-FACTORIAL EGR reporter mRNA; actives raise or lower the signal. The procedure, abridged:
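HepG2, transient MRTU transfection (cis promoters), 24 h compound. RNA → RT (oligo-dT) → PCR → 6-FAM labelling → HpaI cut → CE fluorescence. Bidirectional fit, DMSO baseline.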

Experiment [13] in a line: ATG_M_19_CIS: Attagene CIS-FACTORIAL HepG2 Assay for M19 Transcription Factor (Internal Marker) (AID 2282939). The conditions noted are these: HepG2 Attagene CIS-FACTORIAL M19 internal marker reporter; actives raise or lower the signal. The gist of the method:
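Internal marker readout, fitted in both directions against DMSO, from HepG2 cells carrying transfected cis-element reporter constructs; RT-PCR and capillary electrophoresis of reporter mRNA after 24 h exposure.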

Experiment [14] in a line: ATG_ERE_CIS: Attagene CIS-FACTORIAL HepG2 Assay for Estrogen Response Element (ERE) (AID 2282940). The note with it: HepG2 ERE cis-reporter, Attagene RNA transcript; actives raise or lower the signal. The gist of the method:
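After 24 h compound treatment, RNA from transfected HepG2 cells was reverse-transcribed, reporter cDNA PCR-amplified, FAM-labelled, HpaI-cut and resolved by capillary electrophoresis. ERE-driven cis reporter transcripts reflect endogenous factors; gain or loss scored against DMSO.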

Experiment [15] in a line: ATG_Ets_CIS: Attagene CIS-FACTORIAL HepG2 Assay for human Erythroblast Transformation Specific (ETS) (AID 2282941). The conditions noted are these: HepG2 ETS cis-reporter transcription, actives raise or lower the signal. The procedure, abridged: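 After transient cis-reporter transfection, HepG2 cells receive test chemical for 24 h. Reporter mRNA levels, measured by RT-PCR and capillary electrophoresis fluorescence, are analysed bidirectionally relative to the DMSO baseline.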

Experiment [16] deals with Hepatocyte nuclear factor 3-beta (Homo sapiens) (UniProt Q9Y261). The experiment is described as follows: ATG_FoxA2_CIS: Attagene CIS-FACTORIAL HepG2 Assay for human Forkhead box A2 (FOXA2) (AID 2282942). The note with it: HepG2 cis-reporter transcription factor activity, 24 h; actives raise or lower the signal. The procedure, abridged: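 Cells: HepG2, transient multiplex reporter transfection. Exposure 24 h. Detection: reporter-specific RT-PCR, fluorescent labelling, restriction digest, capillary electrophoresis. Analysis: bidirectional curve fit, DMSO as negative control.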

A short description of experiment [17]: ATG_FoxO_CIS: Attagene CIS-FACTORIAL HepG2 Assay for human Forkhead box O (FoxO) (AID 2282943). The note with it: HepG2 Attagene cis-reporter, FoxO element, mRNA; actives raise or lower the signal. The procedure, abridged:
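Read-out: fluorescence of 6-FAM-labelled reporter cDNA fragments resolved by capillary electrophoresis. Transiently transfected HepG2 cells were dosed for 24 h; activity fitted in both directions relative to DMSO controls.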

A short description of experiment [18]: ATG_GATA_CIS: Attagene CIS-FACTORIAL HepG2 Assay for human GATA Binding Protein (AID 2282944). The note with it: HepG2 GATA cis-element reporter, Attagene multiplex mRNA; actives raise or lower the signal. The gist of the method: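 Reporter transcripts from a GATA cis-regulated unit, among multiplexed reporters in transfected HepG2 cells, were measured by RT-PCR with capillary electrophoresis after 24 h dosing. Induction or loss scored relative to DMSO.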

A short description of experiment [19]: ATG_GLI_CIS: Attagene CIS-FACTORIAL HepG2 Assay for human Zinc Finger Protein GLI1 (AID 2282945). The conditions noted are these: HepG2, Attagene cis-factorial reporter mRNA, GLI element; actives raise or lower the signal. The procedure, abridged: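 Transiently transfected HepG2 cells report endogenous transcription factor activity via cis-element-driven reporter units. After 24 h compound exposure, reporter mRNA was measured by RT-PCR with capillary electrophoresis; bidirectional fitting against DMSO baseline.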

Experiment [20] in a line: ATG_BRE_CIS: Attagene CIS-FACTORIAL HepG2 Assay for human Bone Morphogenetic Protein (BMP) Response Element (BRE) (AID 2282933). The note with it: HepG2 BMP response element reporter, Attagene transcription factor profiling; actives raise or lower the signal. The gist of the method:
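Endogenous transcription factor activity read in transiently transfected HepG2 cells after 24 h chemical exposure. Bidirectional curve fitting against DMSO; readout is reporter transcript level by RT-PCR with capillary electrophoresis of labelled products.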

“And” between values parts separate entries of the source, which are not always exact repeats. Identical values can stand only once. A structure can be active in one record and inactive in another. The source made the active and inactive calls. How the source made its calls: active means hit-call score of the fitted dose curve at least 0.9, where 1 is the maximum; inactive means score below 0.9.

Aryl hydrocarbon receptor (Homo sapiens), sequence (P35869 whole entry, looked up): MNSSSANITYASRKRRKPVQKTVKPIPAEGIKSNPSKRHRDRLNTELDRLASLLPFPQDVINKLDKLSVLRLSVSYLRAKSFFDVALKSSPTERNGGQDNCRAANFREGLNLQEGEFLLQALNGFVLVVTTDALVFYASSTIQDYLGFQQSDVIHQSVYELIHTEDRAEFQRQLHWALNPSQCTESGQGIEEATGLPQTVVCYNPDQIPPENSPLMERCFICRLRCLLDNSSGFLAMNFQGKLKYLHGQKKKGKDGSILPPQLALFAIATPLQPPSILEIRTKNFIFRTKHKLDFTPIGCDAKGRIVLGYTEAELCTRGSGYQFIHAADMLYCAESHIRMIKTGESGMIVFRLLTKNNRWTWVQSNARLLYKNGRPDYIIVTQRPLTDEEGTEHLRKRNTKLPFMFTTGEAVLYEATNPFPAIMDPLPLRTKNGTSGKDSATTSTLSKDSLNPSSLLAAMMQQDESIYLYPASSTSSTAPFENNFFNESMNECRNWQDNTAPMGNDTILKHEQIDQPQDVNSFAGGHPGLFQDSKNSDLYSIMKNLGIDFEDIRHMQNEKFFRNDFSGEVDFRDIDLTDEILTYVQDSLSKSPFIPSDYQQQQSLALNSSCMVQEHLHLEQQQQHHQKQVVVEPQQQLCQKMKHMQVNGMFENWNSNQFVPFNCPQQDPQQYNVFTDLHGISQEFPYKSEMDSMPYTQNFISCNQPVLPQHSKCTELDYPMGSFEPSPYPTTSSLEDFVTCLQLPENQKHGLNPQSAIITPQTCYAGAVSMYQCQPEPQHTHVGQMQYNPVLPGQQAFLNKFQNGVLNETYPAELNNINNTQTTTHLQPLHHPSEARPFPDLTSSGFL
CCAAT/enhancer-binding protein beta (Homo sapiens), sequence (P17676 whole entry, looked up): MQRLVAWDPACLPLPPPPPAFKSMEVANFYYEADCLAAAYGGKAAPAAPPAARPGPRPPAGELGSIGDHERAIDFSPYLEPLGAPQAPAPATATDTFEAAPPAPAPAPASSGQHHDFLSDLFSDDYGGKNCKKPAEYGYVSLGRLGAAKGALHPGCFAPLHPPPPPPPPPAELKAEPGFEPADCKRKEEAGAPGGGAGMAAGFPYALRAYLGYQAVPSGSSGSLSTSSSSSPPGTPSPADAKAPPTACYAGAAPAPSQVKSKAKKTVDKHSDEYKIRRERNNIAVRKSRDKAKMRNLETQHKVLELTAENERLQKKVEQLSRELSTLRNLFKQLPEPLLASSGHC
Hepatocyte nuclear factor 3-beta (Homo sapiens), sequence (Q9Y261 whole entry, looked up): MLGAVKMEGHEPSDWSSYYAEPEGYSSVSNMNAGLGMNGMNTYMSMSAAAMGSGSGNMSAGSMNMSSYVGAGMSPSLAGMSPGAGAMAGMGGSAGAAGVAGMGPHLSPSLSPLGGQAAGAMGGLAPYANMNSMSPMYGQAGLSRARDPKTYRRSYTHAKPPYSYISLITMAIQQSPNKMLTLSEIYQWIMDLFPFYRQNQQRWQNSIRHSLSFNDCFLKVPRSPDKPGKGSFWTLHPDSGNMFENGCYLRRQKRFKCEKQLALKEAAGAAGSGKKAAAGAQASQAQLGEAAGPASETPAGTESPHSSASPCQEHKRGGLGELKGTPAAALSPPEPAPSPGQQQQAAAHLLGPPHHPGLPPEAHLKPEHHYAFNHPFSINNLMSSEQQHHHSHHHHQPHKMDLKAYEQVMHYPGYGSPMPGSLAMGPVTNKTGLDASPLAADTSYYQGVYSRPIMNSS
Retinoic acid receptor alpha (Homo sapiens), sequence (P10276 whole entry, looked up): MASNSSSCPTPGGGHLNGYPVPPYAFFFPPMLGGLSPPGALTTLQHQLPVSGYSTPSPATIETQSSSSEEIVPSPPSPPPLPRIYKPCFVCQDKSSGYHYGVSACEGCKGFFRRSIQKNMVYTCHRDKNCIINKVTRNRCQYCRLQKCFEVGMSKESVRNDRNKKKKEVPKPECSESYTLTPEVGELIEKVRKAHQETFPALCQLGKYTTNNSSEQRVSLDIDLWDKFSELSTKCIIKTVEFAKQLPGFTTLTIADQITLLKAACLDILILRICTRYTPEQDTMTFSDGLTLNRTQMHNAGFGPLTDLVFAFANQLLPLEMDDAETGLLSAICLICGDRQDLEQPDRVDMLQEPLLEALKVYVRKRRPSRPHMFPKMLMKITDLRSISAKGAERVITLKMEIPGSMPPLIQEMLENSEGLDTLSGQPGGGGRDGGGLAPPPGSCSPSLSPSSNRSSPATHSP
Transcription factor E2F1 (Homo sapiens), sequence (Q01094 whole entry, looked up): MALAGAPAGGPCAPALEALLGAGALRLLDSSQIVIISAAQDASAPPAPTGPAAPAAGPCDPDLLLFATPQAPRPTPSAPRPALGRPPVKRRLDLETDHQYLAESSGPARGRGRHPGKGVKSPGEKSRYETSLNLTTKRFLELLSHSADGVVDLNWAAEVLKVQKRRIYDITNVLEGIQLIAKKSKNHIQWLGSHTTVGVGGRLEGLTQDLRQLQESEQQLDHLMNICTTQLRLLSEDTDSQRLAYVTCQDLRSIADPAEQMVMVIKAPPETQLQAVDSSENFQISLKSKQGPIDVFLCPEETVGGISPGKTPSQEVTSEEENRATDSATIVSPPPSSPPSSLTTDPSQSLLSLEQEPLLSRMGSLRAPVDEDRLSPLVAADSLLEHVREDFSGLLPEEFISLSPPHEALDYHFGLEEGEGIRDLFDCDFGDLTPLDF

Regarding `COC(=O)C(F)(F)C(F)(F)OC(F)(C(F)(F)F)C(F)(F)OC(F)=C(F)F` (stereo unspecified), the compound was classed as inactive in [1], in [2], in experiment [3], in experiment [4], in experiment [5] and in [6]. Further, the outcome in experiment [7], in experiment [8], in [9], in experiment [10], in experiment [11] and in [12] was inactive. The compound was called inactive in experiment [13], in [15], in experiment [16], in [17], in experiment [18] and in experiment [19]. Moreover, the AC50 in [4] was 20.2 µM (active); in [6] it was 9.89 µM (active); in experiment [14] it was 303 nM (active) and 563 nM (active) and 514 nM (active).

As for `O=c1[nH]c2ccccc2c(=O)o1`, the compound was classed as inactive in experiment [1], in [2], in [3], in [4], in experiment [6] and in experiment [7]. Besides, the result in experiment [20], in [8], in experiment [9], in experiment [10], in experiment [11] and in experiment [12] was inactive. The compound was called inactive in experiment [13], in experiment [14], in [15], in experiment [16], in experiment [17] and in [18]. Further, the call in experiment [19] was inactive. In addition, the AC50 in [5] is 89.5 µM (active).

Turning to `Cc1cc(C)c(C(=O)P(=O)(c2ccccc2)c2ccccc2)c(C)c1`, the outcome in experiment [1], in experiment [2], in [3], in [5], in [6] and in [20] was inactive. Further, the compound was classed as inactive in experiment [8], in [9], in [15], in [16] and in experiment [17]. Also, the AC50 in experiment [4] was 11.5 µM (active); in [7] it was 59.3 µM (active); in [10], 54.9 µM (active); in experiment [11] it was 60.7 µM (active); in experiment [12], 41.3 µM (active); in experiment [13], 61.5 µM (active). Further, the AC50 in [14] was 8.69 µM (active); in experiment [18] it was 54.9 µM (active); in experiment [19], 60 µM (active).

For orientation: AC50 means the concentration at which the activity in the assay is half-maximal.
